VDR inhibitor – blocks the human vitamin D receptor; VDR-SRC2-3 peptide fluorescence polarization, 2 h; Potency, µM, for inactives: max response, negative = inhibition, usual class: inhibitors; 0.93% of 400,000 active; AID 504847; also: % is scaled to controls: 0 for no effect and ±100 for the full control effect
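The screen uses fluorescence polarization to detect compounds that interfere with recruitment of the SRC2-3 coactivator peptide to VDR; plates are read after 2 h at room temperature.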
TSG101-PTAP inh – blocks PTAP/TSG101 interaction to inhibit HIV-1 budding | AID 493005 | Fluorescence polarization, FITC-PTAP peptide / Tsg101 binding | 340,000 tested, under 10 active | Potency, µM (doses to about 115 µM), for the others: at the top dose activity change, negative = inhibition, usual class: inhibitors | Q99816; active = well fitted inhibition curve with a large enough effect in the main read-out, with a control signal flat, not every such curve was filed as active; inconclusive = small, poorly fitted or top-dose-only effect, or effect the other way, or a change in a side signal; inactive = no such curve, though single readings can be large or run the other way; also: % of control where 0% means no effect
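FP read-out: FITC-PTAP peptide, 50 nM final, binding Tsg101 binding domain, 10 uM final; 20 min, r.t.; 10 mM HEPES pH 7.5, 0.15 M NaCl, 0.01% Tween 20, 3 mM EDTA, 0.1 mM TCEP.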
KAT2A inh – inhibitors of human GCN5L2 histone acetyltransferase; Q92830; GCN5L2 HAT assay, ThioGlo1 CoA-SH fluorescence; Potency, µM (series often up to 58.9 µM), for the others: top-dose activity change, negative = inhibition, usual class: inhibitors; 0.21% of 390,000 active; AID 504327; also: % is scaled to controls: 0 for no effect and ±100 for the full control effect
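Free CoA generated was detected with ThioGlo1 (50uM) fluorescence at Ex340nm/Em540nm, read immediately and after 20 min at room temperature. Enzyme, 20 nM in HEPES pH 7.5 buffer, saw compounds 15 min before adding 75uM H3(1-25) peptide and 70uM acetyl-CoA.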
USP1 inh – USP1/UAF1 (human) deubiquitinase inhibition. O94782. 0.23% of 390,000 active. recombinant USP1/UAF1, Ub-Rhodamine cleavage fluorescence. AID 743255. Potency, µM (highest dose often 57.1 µM), without a hit: at the highest dose activity change, negative = inhibition, hits mostly inhibitors; also: % is scaled to controls: 0 for no effect and ±100 for the full control effect; nearly all actives have a fitted effect of over 60% in size
Target sequence (O94782 whole entry, looked up): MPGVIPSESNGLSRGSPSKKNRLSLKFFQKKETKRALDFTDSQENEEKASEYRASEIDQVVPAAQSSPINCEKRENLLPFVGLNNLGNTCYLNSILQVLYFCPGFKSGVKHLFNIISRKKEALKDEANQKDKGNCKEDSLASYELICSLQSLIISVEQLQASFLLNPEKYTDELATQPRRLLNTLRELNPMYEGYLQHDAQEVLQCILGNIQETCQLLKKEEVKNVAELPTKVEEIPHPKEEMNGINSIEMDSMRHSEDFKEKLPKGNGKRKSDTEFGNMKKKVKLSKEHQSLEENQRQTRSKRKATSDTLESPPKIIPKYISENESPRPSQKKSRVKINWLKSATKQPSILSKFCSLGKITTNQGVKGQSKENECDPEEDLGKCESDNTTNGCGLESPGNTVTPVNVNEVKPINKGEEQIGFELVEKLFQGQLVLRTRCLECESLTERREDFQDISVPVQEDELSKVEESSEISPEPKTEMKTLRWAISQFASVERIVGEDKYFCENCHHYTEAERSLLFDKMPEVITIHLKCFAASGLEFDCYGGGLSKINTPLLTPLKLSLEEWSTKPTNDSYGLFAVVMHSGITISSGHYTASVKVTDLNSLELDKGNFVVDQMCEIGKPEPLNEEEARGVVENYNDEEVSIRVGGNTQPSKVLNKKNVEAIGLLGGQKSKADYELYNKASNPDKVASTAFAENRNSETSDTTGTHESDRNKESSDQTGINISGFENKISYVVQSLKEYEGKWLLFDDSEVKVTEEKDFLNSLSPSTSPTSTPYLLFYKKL
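Step one: compound is pinned into 1nM USP1/UAF1 in HEPES pH 7.8 buffer with TCEP. Step two: 15 min room-temperature incubation. Step three: Ub-Rho (150nM final) starts cleavage, tracked by fluorescence over six one-minute reads.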
PLK1 PBD inh – PLK1 (human) polo-box domain binding inhibition | P53350 | AID 720504 | Plk1 PBD binding of FITC phosphopeptide, fluorescence polarization | 2.8% of 360,000 active | Potency, µM, inactives show max response, negative = inhibition, actives largely listed as inhibitors; also: series mostly up to about 57 µM; % is scaled to controls: 0 for no effect and ±100 for the full control effect; nearly all actives have a fitted effect of over 65% in size
Numbers without * were called inactive; ? = inconclusive; . = no result shown. Compounds with a hit are over-represented: about 3% of the library has one in this group of screens. Unless noted, calls follow the shape of the dose curve; as a rule, active = well fitted curve in the direction sought with a large enough effect; inconclusive = small, poorly fitted or top-dose-only effect, or another doubt; inactive = no such curve, though single readings can be large; an effect the other way counts as inactive or inconclusive. Potency is read from the fitted curve at half-maximal effect.

SMILES | VDR inhibitor | TSG101-PTAP inh | KAT2A inh | USP1 inh | PLK1 PBD inh
CC1(C)C(=O)C=C[C@]2(C)C1CC(=O)[C@]1(C)C2CC[C@@]2(C)C(c3ccoc3)OC(=O)C3O[C@@]321 (stereo partly specified) | 20µM* | . | -13% | . | .
COc1ccccc1N1CCN(C(=S)Nc2ccc(S(=O)(=O)N3CCOCC3)cc2)CC1 | -1% | 0% | -1% | -16% | -11%
CC(=O)c1cccc(NC(=O)c2sc3nc4n(c(=O)c3c2C)CCCC4)c1 | -22% | -9% | 0% | -21% | 24µM*
O=C(O)COc1ccc(/C=C/c2nc3ccc([N+](=O)[O-])cc3s2)cc1 | 32µM* | 0% | 2% | -17% | 24µM*
NC(=O)CC[C@H](NC(=O)c1ccc(F)cc1)C(=O)OCC(=O)NCc1ccc(F)cc1 | 71µM* | -5% | 0% | -10% | ?
C=CCN1C(=O)/C(=C/c2ccc(OC(C)=O)c(OCC)c2[N+](=O)[O-])SC1=S | -9% | -1% | -4% | 14µM* | -19%
COc1ccc(C(=O)CC2(O)C(=O)N(Cc3ccccc3)c3ccc(Br)cc32)cc1 (stereo unspecified) | -13% | . | -16% | -20% | .
COCCCN(C(=S)Nc1c(C)cc(C)cc1C)C(C)c1ccccn1 (stereo unspecified) | 6% | 1% | -2% | -10% | 24µM*
Cc1ccccc1OCC(=O)Nc1cccc(C(=O)OCc2cc(=O)n3c(C)csc3n2)c1 | -6% | . | -18% | -10% | .
CCCCC(=O)Nc1nnc(SCc2cc(=O)n3cc(C)ccc3n2)s1 | 14% | . | -5% | -1% | .
Cc1ccc(Cl)c(OCC(=O)Nc2ccccc2C(=O)NC2CC2)c1 | 8% | 1% | -1% | -18% | -2%
CC1=C(C)/C(=N/OC(=O)c2cccc([N+](=O)[O-])c2)C=CC1=O | 7% | 0% | -7% | -16% | 4.2µM*
CCCOCC1CC2(SC(=Nc3ccc(C)cc3)NC2=O)C(=O)O1 (stereo unspecified) | 5% | 2% | -10% | -21% | 27µM*
Cc1ccc(C)c(NC2=C(c3ccc(C(F)(F)F)cc3)C(=O)c3ccccc32)c1 | 22% | . | 2% | -16% | .
O=C(c1ccccc1Cl)N(Cc1ccco1)c1ccccn1 | 6% | . | -7% | -3% | .
CC(C)N(C(=O)Cn1cc(S(=O)(=O)Cc2ccc(C(F)(F)F)cc2)c2ccccc21)C(C)C | 3% | . | -10% | -4% | .
O=C(Nc1ccccc1N1CCCCC1)c1ccc(-c2ccc(Cl)cc2)o1 | -18% | -2% | -16% | -23% | 27µM*
O=C(Cn1c(-c2ccccc2)c[n+]2ccsc12)c1ccccc1 | 12% | -2% | -5% | -6% | -9%
CCOC(=O)c1nn(-c2ccccc2)c(=O)c2c(N)scc12 | 24% | -3% | -21% | 18µM* | 2.7µM*
COc1ccc(/C=C2\SC(=S)N(CCCCCC(=O)Nc3cc(C)on3)C2=O)cc1OC | -5% | . | ? | -9% | -7%
COC(=O)/C(=C/c1cn(C)c2ccccc12)[N+](=O)[O-] | . | . | -1% | . | .
O=C(c1ccc2c(c1)N(Cc1cccc(F)c1)C(=O)c1ccccc1S2)N1CCCC1 | 5% | . | -12% | -21% | .
Cn1c(-c2sccc2OCc2ccc(Cl)cc2Cl)n[nH]c1=S | 2% | -3% | -14% | -23% | 27µM*
O=C(CN1C2=NCCCN2c2ccccc21)c1cccc(Br)c1 | ? | -2% | 1% | -12% | 24µM*
COc1ccc(C(=S)N2CCN(c3ccccc3C)CC2)cc1OC | ? | 0% | . | ? | 24µM*
SMILES | VDR inhibitor | TSG101-PTAP inh | KAT2A inh | USP1 inh | PLK1 PBD inh
Cc1cccc(C2(c3cccc(C)c3)CC2C(=O)NCC2CCCO2)c1 (stereo unspecified) | ? | -2% | -4% | -2% | 27µM*
CCc1ccc(/C=C/C(=O)C2C(=O)c3ccccc3C2=O)cc1 | ? | -5% | ? | ? | 27µM*
CCCS(=O)(=O)c1c(S(=O)(=O)CCC)c2ccc(C(N)=O)cn2c1C(=O)c1ccc(OC)cc1 | 3% | -1% | 1% | -17% | 2%
CC(C)NCCOc1cccc(Br)c1 | -17% | 1% | -2% | -10% | 1%
Nc1cc(S(=O)(=O)Nc2ccccc2Cl)ccc1N1CCOCC1 | -20% | 0% | -6% | -13% | 1%
Cc1cccc(-c2nc3ccccc3c(=O)n2NC(=S)N(C)C)c1 | 50µM* | -2% | -1% | -2% | 3µM*
CCOc1cc(C(=S)N2CCCC2)ccc1O | ? | 1% | -7% | -6% | 19µM*
CCOC(=O)c1c(C)sc(-c2c(-c3cccc(Cl)c3)[nH]c3c2c(=O)n(C)c(=O)n3C)c1O | -13% | . | -25% | 16µM* | .
COc1ccc(OC(=O)COc2ccc(C)cc2)cc1 | 17% | -4% | -15% | -29% | -10%
CC(=O)Nc1ccc(S(=O)(=O)NCC(=O)NCCc2ccc(S(N)(=O)=O)cc2)cc1 | 11% | -4% | 1% | -22% | -11%
CCCCSCCCNC(=O)C1CCC(CNS(=O)(=O)c2c(C)cc(C)cc2C)CC1 (stereo unspecified) | 11% | . | -13% | -22% | .
CCOC(=O)c1c(NC(=O)CSc2ncccn2)sc2c1CCN(Cc1ccccc1)C2 | -11% | -3% | -12% | ? | 24µM*
Cn1nc(C(=O)O)c(=O)n(C)c1=O | -23% | 0% | . | -9% | 27µM*
CCN(CC)c1ccc(/C=C2/C(=O)ON=C2C)cc1 | ? | 3% | -5% | -7% | ?
Cc1ccc(S(=O)(=O)N2[C@@H](c3ccc(Cl)c(Cl)c3)C(C(=O)O)=C[C@H]2CC2CCCC2)cc1 | -28% | -2% | ? | ? | 21µM*
CC(=O)c1ccc(-n2nncc2C(C)(C)C)cc1 | 2% | -8% | -1% | -23% | -5%
CC(C)Cc1nnc(NC(=O)Cc2cccs2)s1 | 16% | 2% | -2% | -9% | -20%
CN1CCN(c2ccc(S(=O)(=O)N3CCCCC3)cn2)CC1 | 9% | -2% | -14% | -16% | 2%
COc1cc(/C=N/n2cnnc2)ccc1OC(=O)c1cccnc1 | ? | -4% | -4% | -3% | 7.5µM*
COc1cc(-c2nc(-c3ccccn3)no2)cc(OC)c1OC | 4% | -7% | -7% | -1% | -6%
CCNc1ccc(Br)cc(C(=O)/C=C/c2ccc(Cl)cc2Cl)c1=O | 79µM* | -5% | -26% | ? | ?
O=C(O)COc1ccc2ccccc2c1 | 4% | . | -3% | . | .
CC(C)CC(=O)NC(NC(=S)Nc1ccccc1)C(Cl)(Cl)Cl (stereo unspecified) | ? | -2% | 1% | -1% | 30µM*
CCC(=O)N1c2ccc(S(=O)(=O)CCC(=O)Nc3ccc(Br)c(C)c3)cc2CC1C (stereo unspecified) | -21% | . | -10% | -25% | .
Cc1cc(C)c(NC(=O)CSc2nccn2-c2cccc(Cl)c2)c(C)c1 | 13% | . | -1% | -11% | .
CC(=O)c1ccc(-c2c(C3C4C=CCCC4(C)C(=O)N3Cc3ccccc3)ccc3ccccc23)cc1 (stereo unspecified) | -15% | . | . | . | .
Cc1ccc(CNC(=O)CSc2nc(N3CCCCC3)nc(N3CCCCC3)n2)cc1 | -2% | -6% | -3% | -19% | 27µM*

Assay outcomes (PubChem BioAssay)
